# Data as given in PubChem BioAssay (NCI).
# The panel holds about 83,000 compounds, 20% with a hit somewhere; the sample as a whole holds those more often.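 How to read the values: 0–100, growth inhibition (40 = 60% inhibited); 0, no net growth; -100 to 0, cell death (-40 = 40% of starting cells died; -100 = all dead).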 Values without a mark were called inactive. The source made the active and inactive calls. The calls were made as follows: active = growth percent below 10; inactive = the rest.
# Tested on: HL-60(TB) leukemia
# Assay: NCI-60 one-dose screen, 48 h (100 = growth as untreated, 0 = no growth, -100 = all killed)
# Settings: 10 µM unless noted
row,SMILES,growth
1,Cn1ncc2c(N)nc(Oc3ccccc3-c3ccccc3)nc21,-18.4% (active)
2,O=C(N=Nc1c(O)[nH]c2ccc(Cl)cc12)c1ccc2nc(-c3ccccc3)[nH]c2c1,72.5%
3,COc1ccc2[nH]cc(/C=N/Nc3cccc(Cl)n3)c2c1,23.7%
4,O=[N+]([O-])c1ccc(-c2nc(-c3ccccc3)c(-c3ccccc3)n2-c2ccc(S(=O)(=O)Nc3ncccn3)cc2)cc1,38.2%
5,CCOc1ccc(/C=N/NC(=O)Cn2nc(Cc3ccc(OC)cc3)c3onc(C)c3c2=O)cc1,57.5%
6,COC(=O)c1c(C(=O)OC)c2n(c1C)[C@@H]([C@@H](C)[C@H]1CC[C@H]3[C@@H]4CCC5=CC(=O)CC[C@]5(C)[C@H]4CC[C@]13C)SC2,7% (active)
7,Cc1c(C(=O)NNC(=O)c2ccc(Cl)cc2)nnn1-c1ccc(Cl)cc1,100%
8,O=C(c1ccc(Cl)cc1)C1[C@H](c2ccccc2Cl)[C@@H](c2ccccc2)NC12C(=O)Nc1ccc(Cl)cc12 (stereo not given in full),-39.9% (active)
9,CN(C)CCCNC(=O)c1cc(NC(=O)c2cc(NC(=O)c3ccc(C#Cc4ccccc4)cc3)cn2C)cn1C,-69.6% (active)
10,COc1ccc(-c2cc(C(=O)N=Nc3c(O)[nH]c4ccc(Cl)cc34)c3ccccc3n2)cc1,96%
11,O=C(/C=C/c1ccc(O)c(O)c1)NC1CCOC1O (stereo not given),99.1%
12,O=C(NN1C(=O)/C(=C/C=C/c2ccc([N+](=O)[O-])o2)SC1=S)c1ccncc1,-30.4% (active)
13,Fc1ccc(Nc2nnc(-c3c[nH]c4ccccc34)o2)cc1,44.8%
14,COc1ccc2[nH]c(=O)c(CSc3ccccc3Nc3nccc(-c4ccc5c(c4)OCO5)n3)cc2c1,74%
15,C=CCSc1nnc(-c2ccc(-c3nc4ccccc4[nH]3)cc2)o1,57.6%
